Consider nine compounds from PubChem BioAssay (NCI).

The panel holds about 83,000 compounds, 20% with a hit somewhere; the sample as a whole holds those more often.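 Compound tested at a single concentration for 48 hours in 96-well plates; a percent growth value below 10 was scored as active.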 Unmarked numbers belong to inactive results. Calls of active or inactive are those of the source.

Assay in all cases: NCI-60 one-dose screen, 48 h (100 = growth as untreated, 0 = no growth, -100 = all killed)
Experiment [1] relates to SN12C renal. Particulars: 10 µM unless noted.
The subject of experiment [2] is UO-31 renal. Particulars: 10 µM unless noted.
The test system of experiment [3] is TK-10 renal. Particulars: 10 µM unless noted.
For experiment [4], the system named is ACHN renal. As to conditions: 10 µM unless noted.
Experiment [5] deals with CAKI-1 renal. Particulars: 10 µM unless noted.
For experiment [6], the system named is A498 renal. As to conditions: 10 µM unless noted.
Experiment [7] relates to CCRF-CEM leukemia. Particulars: 10 µM unless noted.
For experiment [8], the system named is MOLT-4 leukemia. As to conditions: 10 µM unless noted.
Experiment [9] relates to SR leukemia. Particulars: 10 µM unless noted.
Experiment [10] has as its system RPMI-8226 leukemia. As to conditions: 10 µM unless noted.
The test system of experiment [11] is OVCAR-8 ovarian. As to conditions: 10 µM unless noted.
In experiment [12] the test system is OVCAR-5 ovarian. Particulars: 10 µM unless noted.
Experiment [13] deals with OVCAR-4 ovarian. Particulars: 10 µM unless noted.
The subject of experiment [14] is SK-OV-3 ovarian. Particulars: 10 µM unless noted.
The subject of experiment [15] is IGROV1 ovarian. Particulars: 10 µM unless noted.
The test system of experiment [16] is OVCAR-3 ovarian. Particulars: 10 µM unless noted.
Experiment [17] relates to HS 578T breast. As to conditions: 10 µM.
Experiment [18] concerns NCI/ADR-RES ovarian. Particulars: 10 µM unless noted.

Turning to `O=C(CI)NCCNc1cccc2c(S(=O)(=O)O)cccc12`, the growth in [1] was 94.7%; in [2], 93.4%; in experiment [3], 111%; in experiment [4] it was 107%; in experiment [5], 109%; in [6], 92.7%. The growth is 100% in experiment [7]; 98.3% in experiment [8]; 90.4% in experiment [9]; 101% in experiment [10]; 110% in [11]; 107% in experiment [12]. Further, the growth in experiment [13] was 110%; in experiment [14], 106%; in [15] it was 97.6%; in experiment [16], 100%; in [17] it was 104%; in experiment [18] it was 106%.

With `COc1ccc(C2CC(c3cccc(Nc4ccnc5cc(Cl)ccc45)c3)=NN2c2ccccc2)cc1` (stereo not given), the growth is 81.3% in experiment [1]; 77.4% in experiment [2]; 111% in [3]; 58.8% in experiment [4]; 19.9% in experiment [5]; 55.7% in experiment [6]. Further, the growth was 57.9% in experiment [7]; 64.3% in experiment [8]; 29.7% in experiment [9]; 67.9% in experiment [10]; 76.4% in experiment [11]; 85.6% in experiment [12]. Also, the growth in [13] is 118%; in experiment [14], 80.8%; in experiment [15] it was 74.8%; in experiment [16] it was 92.1%; in experiment [17], 78.3%.

With `Cc1ccc2cc3c(NC(=O)c4cccnc4)nn(C)c3nc2c1`, the growth is 101% in experiment [1]; 78.6% in experiment [2]; 103% in experiment [3]; 89% in [4]; 85.7% in [5]; 91.7% in [6]. Besides, the growth in experiment [7] was 72.2%; in experiment [8] it was 94.3%; in experiment [9], 95.8%; in experiment [10], 76.3%; in [11], 94.6%; in experiment [12], 102%. Also, the growth in [13] is 97.1%; in experiment [14], 94.2%; in experiment [15] it was 80.6%; in [16], 91.1%; in experiment [17], 96%; in experiment [18], 95%.

`Cc1cc(C)c2c(NC(=O)Nc3ccc(Cl)c(Cl)c3)n[nH]c2n1`: the growth is 103% in experiment [1]; 90.2% in [2]; 112% in experiment [3]; 109% in [4]; 91.6% in experiment [5]; 101% in experiment [6]. The growth is 102% in [7]; 98.3% in experiment [8]; 96.6% in experiment [9]; 100% in experiment [10]; 110% in experiment [11]; 101% in [12]. For the same compound, the growth is 93.2% in experiment [13]; 100% in experiment [14]; 111% in experiment [15]; 113% in experiment [16]; 114% in experiment [17]; 102% in experiment [18].

On to `COc1ccc(C2=NN(C=O)C(c3ccc(OS(=O)(=O)c4ccc(C)cc4)c(OC)c3)C2)cc1` (stereo not given), for which the growth is 76.9% in [1]; 53.9% in experiment [2]; 73.2% in [3]; 69.1% in experiment [4]; 52.7% in experiment [5]; 39.6% in experiment [6]. For the same compound, the growth in [7] was 37.9%; in experiment [8], 40.7%; in experiment [9] it was 23.5%; in experiment [10], 40.3%; in experiment [11] it was 59.6%; in experiment [12], 89.9%. The growth in experiment [13] was 40.5%; in experiment [14], 84.3%; in experiment [15], 79.1%; in experiment [16], 60.8%; in experiment [17] it was 60.1%.

On to `NS(=O)(=O)c1ccc(N2N=C(c3cccs3)CC2c2ccccc2O)cc1` (stereo not given), for which the growth in experiment [1] was 16.5%; in [2], 34.9%; in experiment [3], 23.5%; in experiment [4] it was 15.9%; in experiment [5] it was 24.2%; in [6], -13.2% (active). Besides, the growth in [7] is 4.36% (active); in experiment [8], 8.13% (active); in experiment [9], 1.1% (active); in experiment [10] it was 7.41% (active); in experiment [11], 9.96% (active); in [12] it was 9.55% (active). The growth in experiment [13] is 60.8%; in experiment [14], 6.78% (active); in experiment [15], 12.7%; in experiment [16], -20.6% (active); in experiment [17] it was 17.3%; in [18], 27.3%.

Take `CC(C)(C)c1ccc(Cn2c(-c3nonc3N)nc3ccccc32)cc1`: the growth in experiment [1] was 73.6%; in experiment [2] it was 51.4%; in experiment [3] it was 81.9%; in experiment [4] it was 77.3%; in [5], 62.2%; in experiment [6] it was 80.1%. Moreover, the growth in [7] was 46.7%; in experiment [8] it was 62.6%; in experiment [9], 28.2%; in experiment [10], 61.9%; in experiment [11] it was 80.1%; in experiment [12], 99.2%. The growth in experiment [13] was 98.4%; in experiment [14], 61%; in experiment [15], 66.6%; in experiment [16], 69%; in [17] it was 85.1%; in [18], 75.8%.

For the compound `COc1cccc(Cn2c(-c3nonc3NC(C)=O)nc3ccccc32)c1`, the growth is 48.4% in [1]; 36% in experiment [2]; 26.6% in experiment [3]; 42.8% in [4]; 24% in experiment [5]; -0.794% (active) in experiment [6]. The growth in experiment [7] was 41%; in experiment [8], 38.7%; in experiment [9], 16.3%; in experiment [10] it was 28.4%; in experiment [11], 50.9%; in [12], 39.2%. Besides, the growth in [13] was 79.9%; in [14] it was 16.9%; in experiment [15] it was 56.8%; in experiment [16] it was 69.5%; in experiment [17], 23.6%; in [18], 30.3%.

`COc1ccc(C2=Nn3c(nnc3-c3ccc(Cl)cc3N)SC2)cc1`: the growth in experiment [1] is 99%; in experiment [2] it was 83.4%; in [3], 130%; in [4], 97%; in experiment [5], 92.9%; in experiment [6], 118%. The growth is 73.2% in experiment [7]; 101% in experiment [8]; 102% in [9]; 103% in experiment [10]; 98.1% in experiment [11]; 99.5% in [12]. In addition, the growth in experiment [13] is 103%; in experiment [14], 102%; in experiment [15], 114%; in experiment [16] it was 114%; in experiment [17], 113%; in [18] it was 115%.
